# Assay results taken from PubChem BioAssay.
# Values without a mark were called inactive. Where a call stands in place of a potency, no number is given. For some assays here: Potency and affinity values are given separately. Calls of active or inactive are those of the source. Unless noted, how the calls were made is not given here.
# What was measured:
# [1] = antimalarial activity against Dd2 strain (AID 2302;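 active means growth inhibition above 50% at the single 2 µM test dose, taken to imply half-maximal potency below 2 µM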); conditions: P. falciparum Dd2 in RBCs, LDH growth readout, 72 h; at 2 µM; stronger effect = higher value
# [2] = human hepatoma cell viability loss – ATP luminescence, cytotoxicity control for P. falciparum antimalarial project, primary screen (AID 2303;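 active means inhibition above 50%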); conditions: HepG2 viability, 24-48 h, at 10 µM, stronger effect = higher value
# [3] = target: L-lactate dehydrogenase (Plasmodium falciparum (isolate CDC / Honduras)) (UniProt Q27743); test: PfLDH activity inhibition – cell lysate, 3D7 strain, counter-screen for P. falciparum growth inhibition project (AID 2304); conditions: P. falciparum 3D7 crude extract, LDH APAD/NBT absorbance; at 2 µM; stronger effect = higher value
# L-lactate dehydrogenase (Plasmodium falciparum (isolate CDC / Honduras)), sequence (Q27743 whole entry, looked up): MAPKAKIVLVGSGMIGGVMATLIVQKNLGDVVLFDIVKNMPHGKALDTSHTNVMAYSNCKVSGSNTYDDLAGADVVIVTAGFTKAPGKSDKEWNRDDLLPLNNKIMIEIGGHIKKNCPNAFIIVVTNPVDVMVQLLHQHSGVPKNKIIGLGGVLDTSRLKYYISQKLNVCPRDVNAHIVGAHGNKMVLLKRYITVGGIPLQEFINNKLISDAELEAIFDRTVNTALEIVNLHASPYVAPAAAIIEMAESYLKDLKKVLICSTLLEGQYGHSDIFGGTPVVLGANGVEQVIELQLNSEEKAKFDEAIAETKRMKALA
# [4] = inhibition of 3D7 malaria parasite growth – strain 3D7 (AID 2306); conditions: P. falciparum 3D7 erythrocytic growth, LDH absorbance, 72 h; at 2 µM; stronger effect = higher value
# [5] = target: Calcium-dependent protein kinase 1 (Plasmodium falciparum (isolate 3D7)) (UniProt P62344); test: PfCDPK1 kinase inhibitors, biochemical, TCAMS library (AID 1159585; cut-off not given, nearly all actives have IC50 up to about 0.98 µM;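 further: inhibitors leave more ATP so luminescence rises with inhibition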); conditions: recombinant PfCDPK1, Kinase-Glo ATP depletion luminescence
# Calcium-dependent protein kinase 1 (Plasmodium falciparum (isolate 3D7)), sequence (P62344 whole entry, looked up): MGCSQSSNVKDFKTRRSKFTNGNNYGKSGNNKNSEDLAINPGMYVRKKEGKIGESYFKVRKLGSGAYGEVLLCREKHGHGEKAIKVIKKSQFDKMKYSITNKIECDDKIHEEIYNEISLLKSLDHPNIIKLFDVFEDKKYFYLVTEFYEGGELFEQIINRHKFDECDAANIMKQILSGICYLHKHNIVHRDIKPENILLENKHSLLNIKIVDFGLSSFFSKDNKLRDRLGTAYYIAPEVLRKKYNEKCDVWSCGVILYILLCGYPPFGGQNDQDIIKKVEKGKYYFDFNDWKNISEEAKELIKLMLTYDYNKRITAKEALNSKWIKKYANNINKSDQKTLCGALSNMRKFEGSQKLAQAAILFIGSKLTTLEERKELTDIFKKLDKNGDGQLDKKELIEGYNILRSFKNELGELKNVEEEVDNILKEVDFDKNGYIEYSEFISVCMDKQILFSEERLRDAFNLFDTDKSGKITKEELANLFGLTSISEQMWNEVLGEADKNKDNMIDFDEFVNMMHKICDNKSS
# [6] = target: Plasmodium falciparum protein kinase 6 (PK6, PF3D7_1337100) (UniProt Q8IDW1); test: PfPK6 kinase inhibitors, biochemical, TCAMS library (AID 1159586); conditions: recombinant PfPK6, Kinase-Glo ATP depletion luminescence
# Plasmodium falciparum protein kinase 6 (PK6, PF3D7_1337100), sequence (Q8IDW1 1-305): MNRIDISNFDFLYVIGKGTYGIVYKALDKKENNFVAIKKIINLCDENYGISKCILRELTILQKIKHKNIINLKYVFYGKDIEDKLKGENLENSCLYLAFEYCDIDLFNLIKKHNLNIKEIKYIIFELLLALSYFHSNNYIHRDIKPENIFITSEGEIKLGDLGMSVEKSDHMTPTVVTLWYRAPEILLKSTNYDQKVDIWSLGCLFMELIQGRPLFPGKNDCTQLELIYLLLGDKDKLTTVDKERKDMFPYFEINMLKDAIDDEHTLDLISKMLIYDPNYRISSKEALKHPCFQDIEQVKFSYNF
# [7] = target: Protein kinase 7 (PK7), Plasmodium falciparum 3D7 (PF3D7_0213400) (UniProt Q7YTF7); test: inhibition of Plasmodium PK7 catalytic activity – biochemical, TCAMS antimalarial set, Kinase-Glo luminescence (AID 1159587); conditions: recombinant PfPK7, Kinase-Glo ATP depletion luminescence
# Protein kinase 7 (PK7), Plasmodium falciparum 3D7 (PF3D7_0213400), sequence (Q7YTF7 1-343): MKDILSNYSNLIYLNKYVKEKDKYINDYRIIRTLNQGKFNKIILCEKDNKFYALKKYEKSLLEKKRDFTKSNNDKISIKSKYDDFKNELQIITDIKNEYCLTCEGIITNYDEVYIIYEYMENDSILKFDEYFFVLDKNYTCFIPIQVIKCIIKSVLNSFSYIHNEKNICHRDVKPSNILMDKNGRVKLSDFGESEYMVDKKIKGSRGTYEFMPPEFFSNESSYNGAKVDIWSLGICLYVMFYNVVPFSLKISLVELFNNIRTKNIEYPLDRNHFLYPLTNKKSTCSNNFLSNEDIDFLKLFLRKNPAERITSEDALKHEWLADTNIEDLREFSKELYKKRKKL
# [8] = target: Calcium-dependent protein kinase 4 (Plasmodium falciparum (isolate 3D7)) (UniProt Q8IBS5); test: PfCDPK4 kinase inhibitors, biochemical, TCAMS library (AID 1159588; cut-off not given, nearly all actives have IC50 up to about 0.91 µM); conditions: recombinant PfCDPK4, Kinase-Glo ATP depletion luminescence
# Calcium-dependent protein kinase 4 (Plasmodium falciparum (isolate 3D7)), sequence (Q8IBS5 whole entry, looked up): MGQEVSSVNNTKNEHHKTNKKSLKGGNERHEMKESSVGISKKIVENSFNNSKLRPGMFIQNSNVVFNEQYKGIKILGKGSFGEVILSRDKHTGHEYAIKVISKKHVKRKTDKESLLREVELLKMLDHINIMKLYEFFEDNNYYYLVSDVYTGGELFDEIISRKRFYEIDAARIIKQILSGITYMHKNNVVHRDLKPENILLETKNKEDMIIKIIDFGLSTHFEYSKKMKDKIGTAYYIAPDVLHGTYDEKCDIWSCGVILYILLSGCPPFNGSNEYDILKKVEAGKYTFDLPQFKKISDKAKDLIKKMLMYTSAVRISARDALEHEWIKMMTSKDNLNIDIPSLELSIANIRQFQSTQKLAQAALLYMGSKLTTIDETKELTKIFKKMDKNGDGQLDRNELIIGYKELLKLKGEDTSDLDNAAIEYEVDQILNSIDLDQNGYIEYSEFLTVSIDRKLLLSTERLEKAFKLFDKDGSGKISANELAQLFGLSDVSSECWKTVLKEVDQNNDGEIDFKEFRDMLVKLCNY
SMILES,growth inhibition [1],inhibition [2],inhibition [3],growth inhibition [4],outcome [5],outcome [6],outcome [7],outcome [8]
O=C(Nc1ccc(Br)cc1)Nc1ccc(Cn2ncc(N3CCCNCC3)c(Cl)c2=O)cc1,15%,-7%,-1%,87% (active),inactive,inactive,inactive,inactive
O=C(/C=C/c1ccc(Cl)c(Cl)c1)NCCCCCCN1CCN(C(=O)Nc2ccc(Cl)c(Cl)c2)CC1,0%,23%,-1%,88% (active),inactive,inactive,inactive,inactive
Cc1cnccc1/C=C/c1cccc(OCCN2CCc3ccc(S(C)(=O)=O)cc3CC2)c1,80% (active),9%,-4%,93% (active),inactive,inactive,inactive,inactive
CC(C)CCN1CCCN(Cc2ccc(C(=O)NCc3ccc(Cl)cc3)cc2)CC1,-4%,16%,1%,84% (active),inactive,inactive,inactive,inactive
COc1cccc(CNC[C@@H](O)[C@H](Cc2ccccc2)NC(=O)c2cc3c4c(c2)c(C(C)C)cn4CCS(=O)(=O)N3C)c1,98% (active),21%,-6%,98% (active),inactive,inactive,inactive,inactive
Cc1cc(CNCC(CCNc2cc(=O)c3ccccc3[nH]2)NCc2cc(Br)cc(Br)c2)oc1C (stereo not given),85% (active),4%,2%,98% (active),inactive,inactive,inactive,inactive
NCc1cccc(-c2ccc(CNC3CCN(Cc4ccccc4)CC3)cc2)c1,3%,2%,0%,95% (active),inactive,inactive,inactive,inactive
NCCNc1ccnc2cc(Cl)ccc12,54% (active),9%,4%,101% (active),inactive,inactive,inactive,inactive
CCNc1cc(C(=O)N[C@@H](Cc2ccccc2)[C@H](O)CNC(C)(C)CCCC(C)C)c(F)c(N2CCCS2(=O)=O)c1,97% (active),-2%,-4%,98% (active),inactive,inactive,inactive,inactive
CCNCc1ccc(-c2cc3ncnc(Nc4ccc(OCc5cccc(F)c5)c(Cl)c4)c3s2)[nH]1,74% (active),22%,6%,103% (active),inactive,inactive,inactive,inactive
Cc1[nH]nc2cc(Nc3ccnc(Nc4ccc(CN5CCOCC5)cc4)n3)ccc12,5%,22%,-4%,97% (active),inactive,inactive,inactive,inactive
COC(=O)c1cccc(NC(=O)NC2CCN(c3ccnc(NCc4ccc(F)cc4)n3)CC2)c1,39%,29%,5%,93% (active),inactive,inactive,inactive,inactive
O=C(CNC(=O)c1ccc(O)cc1)Nc1cccc(-c2cccc(-c3nc4ccc(C(F)(F)F)cc4[nH]3)c2)c1,28%,63% (active),5%,96% (active),inactive,inactive,inactive,inactive
CCCCCCCCc1c(C)[nH]c(C)c(C#N)c1=O,96% (active),0%,4%,97% (active),inactive,inactive,inactive,inactive
CCCCOc1cc(OC)c2ccccc2c1CCNCCCCNCCc1c(OCCCC)cc(OC)c2ccccc12,82% (active),100% (active),-6%,82% (active),inactive,inactive,inactive,inactive
COc1cc(Br)c(NC(=O)Nc2ccc(C(F)(F)F)c(O[C@@H]3CCN(C)C3)c2)cc1OC,27%,10%,-1%,97% (active),inactive,inactive,inactive,inactive
COc1ccc2nc(N(CCCn3ccnc3)C(=O)C=Cc3cccs3)sc2c1,26%,8%,-3%,92% (active),inactive,inactive,inactive,inactive
Cc1cc(NCCCCCCN)nc(Nc2ccc(Cl)cc2)n1,26%,25%,1%,100% (active),inactive,inactive,inactive,inactive
O=C(/C=C/c1ccc(Cl)c(Cl)c1)NCCCCCN1CC[C@H](NC(=O)/C=C/c2ccccc2)C1,1%,10%,1%,93% (active),inactive,inactive,inactive,inactive
CC(C)C[C@H](Nc1ccnc(NCC2CCCCC2)n1)C(=O)NCCc1ccccc1,66% (active),10%,0%,88% (active),inactive,inactive,inactive,inactive

SMILES,growth inhibition [1],inhibition [2],inhibition [3],growth inhibition [4],outcome [5],outcome [6],outcome [7],outcome [8]
N=C1C=C(N)C(=O)c2ccccc21,85% (active),99% (active),-2%,81% (active),inactive,inactive,inactive,inactive
C[C@H](NC(=O)[C@H](Cc1ccccc1)NC(=O)OC(C)(C)C)C(=O)N[C@@H](CC1CCCCC1)C(O)CN (stereo not given in full),64% (active),-4%,-5%,96% (active),inactive,inactive,inactive,inactive
CN1CCCN(Cc2cccc(-c3ccc(NC(=O)c4cccc(Cl)c4)cc3)c2)CC1,10%,34%,-3%,90% (active),inactive,inactive,inactive,inactive
COCCNCc1cccc(C#Cc2cc3ncnc(Nc4ccc(OCc5cccc(F)c5)c(Cl)c4)c3s2)n1,52% (active),35%,-4%,99% (active),inactive,inactive,inactive,inactive
CCOC(=O)c1c(C)n(-c2ccccc2)c2ccc(O)cc12,87% (active),-7%,-4%,101% (active),inactive,inactive,inactive,inactive
CCN(CC)C(=NCCCCCCN=C(NC(N)=NCc1ccc(Cl)cc1Cl)N(CC)CC)NC(N)=NCc1ccc(Cl)cc1Cl,99% (active),16%,-3%,102% (active),inactive,inactive,inactive,inactive
COc1ccccc1CCNc1ncc(F)c(N[C@@H](Cc2ccccc2)C(=O)NCCc2ccccc2)n1,83% (active),7%,-2%,90% (active),inactive,inactive,inactive,inactive
COc1cccc(C=Cc2nc(=O)c3ccccc3o2)c1OC,97% (active),-19%,7%,97% (active),inactive,inactive,inactive,inactive
Cc1cc(O)c2c3c1C(=O)C=C1C3c3c(c(O)cc(O)c3C(=O)C1(C)C)C2=O (stereo not given),46%,45%,-3%,98% (active),inactive,inactive,inactive,inactive
CCOC(=O)c1c(C)noc1Nc1cccc(C)c1C,-2%,8%,2%,98% (active),inactive,inactive,inactive,inactive
O=C(Nc1ccc(F)c([N+](=O)[O-])c1)Nc1cc(C(F)(F)F)ccc1Cl,86% (active),5%,0%,101% (active),inactive,inactive,inactive,inactive
COCCN1CCN(Cc2ccc(-c3ccc(-c4nc5ccc(F)cc5[nH]4)cc3)cc2)CC1,99% (active),25%,-2%,101% (active),inactive,inactive,inactive,inactive
COc1ccc(Nc2nccc(-c3ccc(NC(=O)c4cc5cc(F)ccc5[nH]4)cc3)n2)cc1,26%,21%,-2%,91% (active),inactive,inactive,inactive,inactive
COc1ccc2nccc([C@@H](O)CN3CCC(NC(=O)/C=C/c4cccc(C)c4)CC3)c2c1,28%,16%,-2%,84% (active),inactive,inactive,inactive,inactive
CC(C)COc1ccc(Cl)cc1Cc1ccc(-c2nc3c(F)c(F)ccc3[nH]2)o1,85% (active),26%,-1%,94% (active),inactive,inactive,inactive,inactive
O=C(Nc1ccc(F)cc1F)NC1CCN(c2ccnc3cc(Cl)ccc23)C1 (stereo not given),82% (active),25%,1%,100% (active),inactive,inactive,inactive,inactive
O=C(Nc1cccc(-c2cccc(-c3ccc(F)cc3)n2)c1)c1ccc([N+](=O)[O-])o1,42%,100% (active),4%,99% (active),inactive,inactive,inactive,inactive
CCN(CC)CCn1c2ccccc2c2ccc(C(=O)Nc3ccc4sc(C)nc4c3)cc21,26%,97% (active),-5%,84% (active),inactive,inactive,inactive,inactive
Cc1nc2nc(N)nc(N)c2c(C)c1Cc1cccs1,2%,66% (active),-1%,95% (active),inactive,inactive,inactive,inactive
CS(=O)(=O)c1ccc(CCNCc2ccc(-c3cccc(-c4nc5ccccc5[nH]4)c3)cc2)cc1,99% (active),40%,-4%,100% (active),inactive,inactive,inactive,inactive
